Measurements as given in PubChem BioAssay AID1159580 (chemical genetic matrix, 2015).
“And” between values parts separate entries of the source, which are not always exact repeats. Identical values can stand only once. Among all 5,500 compounds or so, about 2,000 (36%) were called active. Another 18% or so got no clear call; they are omitted. The list shows a part of the results. Unmarked numbers belong to inactive results. No stated cut-off is given here; in the data, active means normalized growth mostly below about 0.91 (no sharp cut-off); inconclusive means no clear call, values can overlap the other calls; inactive means mostly above about 0.92.

Assay: chemical genetic growth profiling, strain panel (AID 1159580);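 further: tested at 20 µM; growth read once vehicle control cultures reached saturation at 30 °C; 1 = growth at the plate median or of vehicle wells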
Conditions: growth OD
[1] = S. cerevisiae deletion strains, locus YAL013W, strain DEP1, stronger effect = lower value
[2] = S. cerevisiae deletion strains, locus YAL040C, strain CLN3, stronger effect = lower value
[3] = S. cerevisiae deletion strains, locus YCL061C, strain MRC1 (second series), stronger effect = lower value
[4] = S. cerevisiae deletion strains, locus YDR150W, strain NUM1, stronger effect = lower value
[5] = S. cerevisiae deletion strains, locus YDR363W, strain ESC2, stronger effect = lower value
[6] = S. cerevisiae deletion strains, locus YER002W, strain NOP16, stronger effect = lower value
[7] = S. cerevisiae deletion strains, locus YHR030C, strain SLT2, stronger effect = lower value
[8] = S. cerevisiae deletion strains, locus YHR079C, strain IRE1, stronger effect = lower value
[9] = S. cerevisiae deletion strains, locus YJL095W, strain BCK1, stronger effect = lower value
[10] = S. cerevisiae deletion strains, locus YJR066W, strain TOR1, stronger effect = lower value
[11] = S. cerevisiae deletion strains, locus YLR113W, strain HOG1, stronger effect = lower value
[12] = S. cerevisiae deletion strains, locus YNL153C, strain GIM3, stronger effect = lower value
[13] = S. cerevisiae deletion strains, locus YNL175C, strain NOP13, stronger effect = lower value
[14] = S. cerevisiae deletion strains, locus YNL183C, strain NPR1, stronger effect = lower value
[15] = S. cerevisiae deletion strains, locus YNL197C, strain WHI3, stronger effect = lower value
[16] = S. cerevisiae deletion strains, locus YNL224C, strain SQS1, stronger effect = lower value
[17] = S. cerevisiae deletion strains, locus YOR083W, strain WHI5 (second series), stronger effect = lower value
[18] = S. cerevisiae deletion strains, locus YOR231W, strain MKK1, stronger effect = lower value
[19] = S. cerevisiae deletion strains, locus YPL256C, strain CLN2, stronger effect = lower value
[20] = S. cerevisiae deletion strains, locus YJR075W, strain HOC1, stronger effect = lower value

For O=C(O)Cc1cnc[nH]1, the normalized growth [1] was 1.04, the normalized growth [2] was 1.04 and the normalized growth [3] was 1.02. It also gave a normalized growth [4] of 1.04, a normalized growth [5] of 1.02 and a normalized growth [6] of 1.01. The normalized growth [7] was 0.992, the normalized growth [8] was 1.01 and the normalized growth [9] was 1. The normalized growth [10] was 0.985, the normalized growth [11] was 1 and the normalized growth [12] was 1.03. For the same compound, the normalized growth [13] was 1, the normalized growth [14] was 0.938 and the normalized growth [15] was 1.01. For the same compound, the normalized growth [16] was 1, the normalized growth (S. cerevisiae deletion strains, locus YNL322C, strain KRE1, stronger effect = lower value) was 1.02 and the normalized growth [17] was 1.01. For the same compound, the normalized growth [18] was 1, the normalized growth (S. cerevisiae deletion strains, locus YPL241C, strain CIN2, stronger effect = lower value) was 1.01 and the normalized growth [19] was 1.
C[C@]12CC[C@@H]3c4ccc(O)cc4CC[C@H]3[C@@H]1CC[C@@H]2O showed a normalized growth [1] of 1, a normalized growth [2] of 1.01 and a normalized growth [3] of 1.01. For the same compound, the normalized growth [4] was 1.01, the normalized growth [5] was 1.01 and the normalized growth [6] was 1.02. For the same compound, the normalized growth (S. cerevisiae deletion strains, locus YGR078C, strain PAC10, stronger effect = lower value) was 0.999, the normalized growth [20] was 1.01 and the normalized growth [12] was 0.948. It also gave a normalized growth [13] of 1.01, a normalized growth [15] of 1.03 and a normalized growth [16] of 1.03. It also gave a normalized growth [17] of 0.899.
CC12CCC3c4ccc(OC(=O)c5ccccc5)cc4CCC3C1CCC2O (stereo unspecified) showed a normalized growth (S. cerevisiae deletion strains, locus YBR021W, strain FUR4, stronger effect = lower value) of 1.06, a normalized growth (S. cerevisiae deletion strains, locus YBR229C, strain ROT2, stronger effect = lower value) of 1 and a normalized growth (S. cerevisiae deletion strains, locus YCL029C, strain bik1, stronger effect = lower value) of 1. It also gave a normalized growth (S. cerevisiae deletion strains, locus YDL035C, strain GPR1, stronger effect = lower value) of 1, a normalized growth (S. cerevisiae deletion strains, locus YDL074C, strain BRE1, stronger effect = lower value) of 0.981 and a normalized growth (S. cerevisiae deletion strains, locus YDL101C, strain DUN1, stronger effect = lower value) of 0.992. The normalized growth (S. cerevisiae deletion strains, locus YDL134C, strain PPH21, stronger effect = lower value) was 1, the normalized growth (S. cerevisiae deletion strains, locus YDL185W, strain tfp1, stronger effect = lower value) was 0.999 and the normalized growth (S. cerevisiae deletion strains, locus YDL192W, strain arf1, stronger effect = lower value) was 0.995. The normalized growth (S. cerevisiae deletion strains, locus YDR101C, strain arx1, stronger effect = lower value) was 0.99, the normalized growth (S. cerevisiae deletion strains, locus YDR162C, strain NBP2, stronger effect = lower value) was 1.02 and the normalized growth (S. cerevisiae deletion strains, locus YDR318W, strain mcm21, stronger effect = lower value) was 0.99. For the same compound, the normalized growth (S. cerevisiae deletion strains, locus YDR388W, stronger effect = lower value) was 0.993, the normalized growth (S. cerevisiae deletion strains, locus YDR502C, strain sam2, stronger effect = lower value) was 1 and the normalized growth (S. cerevisiae deletion strains, locus YEL061C, strain CIN8, stronger effect = lower value) was 1.01. It also gave a normalized growth (S. cerevisiae deletion strains, locus YER110C, stronger effect = lower value) of 1, a normalized growth (S. cerevisiae deletion strains, locus YER155C, strain BEM2, stronger effect = lower value) of 1.01 and a normalized growth (S. cerevisiae deletion strains, locus YER167W, strain BCK2, stronger effect = lower value) of 1. For the same compound, the normalized growth (S. cerevisiae deletion strains, locus YGL078C, strain dbp3, stronger effect = lower value) was 1, the normalized growth (S. cerevisiae deletion strains, locus YGL086W, strain mad1, stronger effect = lower value) was 1 and the normalized growth (S. cerevisiae deletion strains, locus YGL248W, strain PDE1, stronger effect = lower value) was 0.992. For the same compound, the normalized growth (S. cerevisiae deletion strains, locus YGR135W, strain pre9, stronger effect = lower value) was 0.997, the normalized growth (S. cerevisiae deletion strains, locus YGR229C, strain SMI1, stronger effect = lower value) was 1.02 and the normalized growth (S. cerevisiae deletion strains, locus YGR252W, strain gcn5, stronger effect = lower value) was 1. The normalized growth [7] was 1.01 and 1.03, the normalized growth (S. cerevisiae deletion strains, locus YHR079C, strain IRE1 (second series), stronger effect = lower value) was 1 and the normalized growth [8] was 1.05. For the same compound, the normalized growth (S. cerevisiae deletion strains, locus YHR094C, strain hxt1, stronger effect = lower value) was 0.995, the normalized growth (S. cerevisiae deletion strains, locus YHR129C, strain ARP1, stronger effect = lower value) was 1 and the normalized growth (S. cerevisiae deletion strains, locus YHR200W, strain rpn10, stronger effect = lower value) was 1. The normalized growth (S. cerevisiae deletion strains, locus YIL066C, strain RNR3, stronger effect = lower value) was 1, the normalized growth (S. cerevisiae deletion strains, locus YIL073C, strain SPO22, stronger effect = lower value) was 1.03 and the normalized growth (S. cerevisiae deletion strains, locus YIL125W, strain kgd1, stronger effect = lower value) was 0.994. The normalized growth (S. cerevisiae deletion strains, locus YIR030C, strain dcg1, stronger effect = lower value) was 0.997, the normalized growth [9] was 0.958 and 1.01 and the normalized growth (S. cerevisiae deletion strains, locus YJL134W, strain LCB3, stronger effect = lower value) was 1.01. The normalized growth (S. cerevisiae deletion strains, locus YJL168C, strain set2, stronger effect = lower value) was 0.989, the normalized growth (S. cerevisiae deletion strains, locus YJL187C, strain SWE1 (second series), stronger effect = lower value) was 1 and the normalized growth (S. cerevisiae deletion strains, locus YJR043C, strain POL32, stronger effect = lower value) was 1.01. The normalized growth [10] was 0.963, the normalized growth [20] was 1.01 and the normalized growth (S. cerevisiae deletion strains, locus YKL009W, strain mrt4, stronger effect = lower value) was 1. For the same compound, the normalized growth (S. cerevisiae deletion strains, locus YKL068W, stronger effect = lower value) was 1.01, the normalized growth (S. cerevisiae deletion strains, locus YKL085W, strain MDH1 (second series), stronger effect = lower value) was 1 and the normalized growth (S. cerevisiae deletion strains, locus YKL085W, strain MDH1, stronger effect = lower value) was 1. The normalized growth (S. cerevisiae deletion strains, locus YKL190W, strain CNB1, stronger effect = lower value) was 1.01, the normalized growth (S. cerevisiae deletion strains, locus YKR001C, strain vps1, stronger effect = lower value) was 0.945 and the normalized growth (S. cerevisiae deletion strains, locus YLR039C, strain RIC1, stronger effect = lower value) was 0.755. It also gave a normalized growth (S. cerevisiae deletion strains, locus YLR058C, strain SHM2, stronger effect = lower value) of 1.01, a normalized growth (S. cerevisiae deletion strains, locus YLR102C, strain apc9, stronger effect = lower value) of 0.991 and a normalized growth [11] of 1.02. For the same compound, the normalized growth (S. cerevisiae deletion strains, locus YLR262C, strain YPT6, stronger effect = lower value) was 0.606 (active), the normalized growth (S. cerevisiae deletion strains, locus YLR268W, strain sec22, stronger effect = lower value) was 1 and the normalized growth (S. cerevisiae deletion strains, locus YLR330W, strain CHS5, stronger effect = lower value) was 1.02. For the same compound, the normalized growth (S. cerevisiae deletion strains, locus YLR342W, strain FKS1 (second series), stronger effect = lower value) was 0.999, the normalized growth (S. cerevisiae deletion strains, locus YLR371W, strain rom2, stronger effect = lower value) was 0.995 and the normalized growth (S. cerevisiae deletion strains, locus YLR418C, strain cdc73, stronger effect = lower value) was 0.949. It also gave a normalized growth (S. cerevisiae deletion strains, locus YML016C, strain PPZ1, stronger effect = lower value) of 1.01, a normalized growth (S. cerevisiae deletion strains, locus YML032C, strain rad52, stronger effect = lower value) of 0.992 and a normalized growth (S. cerevisiae deletion strains, locus YML124C, strain tub3, stronger effect = lower value) of 0.999. It also gave a normalized growth (S. cerevisiae deletion strains, locus YMR078C, strain ctf18, stronger effect = lower value) of 0.988, a normalized growth (S. cerevisiae deletion strains, locus YMR223W, strain ubp8, stronger effect = lower value) of 1 and a normalized growth (S. cerevisiae deletion strains, locus YMR263W, strain SAP30, stronger effect = lower value) of 1.01. The normalized growth (S. cerevisiae deletion strains, locus YMR307W, strain GAS1, stronger effect = lower value) was 1.22, the normalized growth (S. cerevisiae deletion strains, locus YNL067W, strain RPL9B, stronger effect = lower value) was 1.01 and the normalized growth (S. cerevisiae deletion strains, locus YNL128W, strain TEP1, stronger effect = lower value) was 1.04. It also gave a normalized growth [12] of 0.997, a normalized growth [14] of 0.934 and a normalized growth (S. cerevisiae deletion strains, locus YNL233W, strain BNI4, stronger effect = lower value) of 0.97. For the same compound, the normalized growth (S. cerevisiae deletion strains, locus YNL250W, strain rad50, stronger effect = lower value) was 1, the normalized growth (S. cerevisiae deletion strains, locus YNL271C, strain bni1, stronger effect = lower value) was 0.992 and the normalized growth (S. cerevisiae deletion strains, locus YNL298W, strain CLA4, stronger effect = lower value) was 0.993. It also gave a normalized growth (S. cerevisiae deletion strains, locus YNL307C, strain MCK1, stronger effect = lower value) of 0.926, a normalized growth (S. cerevisiae deletion strains, locus YNR052C, strain pop2, stronger effect = lower value) of 1 and a normalized growth (S. cerevisiae deletion strains, locus YOL006C, strain TOP1, stronger effect = lower value) of 0.921. It also gave a normalized growth (S. cerevisiae deletion strains, locus YOL012C, strain htz1) of 0.873, a normalized growth (S. cerevisiae deletion strains, locus YOL147C, strain pex11, stronger effect = lower value) of 1 and a normalized growth (S. cerevisiae deletion strains, locus YOR061W, strain CKA2, stronger effect = lower value) of 1. For the same compound, the normalized growth (S. cerevisiae deletion strains, locus YOR069W, strain VPS5, stronger effect = lower value) was 1.01, the normalized growth (S. cerevisiae deletion strains, locus YOR136W, strain idh2, stronger effect = lower value) was 1 and the normalized growth (S. cerevisiae deletion strains, locus YOR144C, strain elg1, stronger effect = lower value) was 1. The normalized growth (S. cerevisiae deletion strains, locus YOR184W, strain ser1, stronger effect = lower value) was 0.974, the normalized growth [18] was 1.03 and the normalized growth (S. cerevisiae deletion strains, locus YOR316C, strain cot1, stronger effect = lower value) was 0.992. The normalized growth (S. cerevisiae deletion strains, locus YPL055C, strain LGE1, stronger effect = lower value) was 1, the normalized growth [19] was 1.06 and the normalized growth (S. cerevisiae deletion strains, locus YPR119W, strain clb2, stronger effect = lower value) was 0.994. It also gave a normalized growth (S. cerevisiae deletion strains, locus YPR141C, strain kar3, stronger effect = lower value) of 1, a normalized growth (S. cerevisiae deletion strains, locus YPR163C, strain tif3, stronger effect = lower value) of 1.01 and a normalized growth (S. cerevisiae deletion strains, locus YPR167C, strain met16, stronger effect = lower value) of 1. For the same compound, the normalized growth (S. cerevisiae deletion strains, strain wtn01, stronger effect = lower value) was 0.996 and the normalized growth (S. cerevisiae strains, strain wild type, stronger effect = lower value) was 1.
